From PubChem BioAssay AID463215 (Sanford-Burnham Center for Chemical Genomics, 2010)
Among all 4,600 compounds or so, about 2,900 (63%) were called active. So high a share suggests a set chosen from earlier hits. Not all results are given here. A number with no mark means an inactive call.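 How the source made its calls: active means inhibition of yeast growth at or above a set limit in either of two replicates at 10 µM; inactive means the rest.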

assay: TIM10 isogenic control strain growth inhibition – single concentration, luminescence, S. cerevisiae, counter-screen for tim10-1 synthetic lethality project, confirmation (AID 463215); conditions: BacTiter-Glo luminescence, 24 h, at 10 µM, active compounds read high;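 further: isogenic wild-type TIM10 control yeast grown in succinate dextrose medium; this counterscreen used the strain with wild-type TIM10; 0% = yeast with DMSO and 100% = medium wells lacking yeast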

| SMILES | inhibition |
| --- | --- |
| CCCCC1(C(=O)OCC)NC(c2ccc(O)cc2)C2C(=O)N(c3ccccc3)C(=O)C21 (stereo not drawn) | 7% |
| CCC(C)(C)n1nnnc1CN1CCN(c2nc3ccc(C)cc3cc2C#N)CC1 | 24.8% |
| Cc1[nH]c2ccccc2c1C(=O)COC(=O)c1c(-c2ccccc2)noc1C | 36.8% (active) |
| O=C(CC(O)(C(F)(F)F)C(F)(F)F)Nc1ccc(Cl)c(Cl)c1 | 92.4% (active) |
| COc1ccc(C(=O)Nc2ccc(-n3nncc3C(C)(C)C)cc2)cc1 | 21.1% |
| COc1ccc(NC(=S)NCC2CCN(c3ccc(OC)cc3)C2)cc1 (stereo not drawn) | -5.6% |
| O=C(Oc1ccc(F)cc1)N1CCOCC1 | -0.9% |
| Cc1ccc2nc(-c3ccc(SCC(=O)Nc4cc(C)on4)nc3)[nH]c2c1 | 2.7% |
| O=C(Oc1ccc([N+](=O)[O-])cc1)c1ccc2ccccc2n1 | 33.2% (active) |
| Cc1cccc(N=Nc2c(O)[nH]c3ccc(F)cc23)c1 | 40.8% (active) |
| Fc1ccc(/C=N/n2c(COc3ccccc3)n[nH]c2=S)cc1 | 37% (active) |
| Oc1ccccc1C1=NN(c2ccccc2)C(c2ccccc2)C1 (stereo not drawn) | 70.5% (active) |
| CC1CCCCC1NC(=O)/C(C#N)=C/C=C/c1ccccc1[N+](=O)[O-] (stereo not drawn) | 41.3% (active) |
| COc1ccc(N2C(=O)CC(Sc3n[nH]c(-c4ccc(C)cc4)n3)C2=O)cc1 (stereo not drawn) | 13.8% |
| O=C(/C=C/Sc1ncn[nH]1)c1ccc(Cl)cc1 | 79% (active) |
| c1ccc(-c2cn3c(n2)CCc2ccc4cccnc4c2-3)cc1 | 37% (active) |
| Oc1ccccc1-c1cc(-c2ccc(Cl)cc2)n[nH]1 | 55.5% (active) |
| Cc1nn(Cc2ccc(Cl)c(Cl)c2)c(C)c1NC(=O)c1cc(C2CC2)on1 | 33.2% (active) |
| O=C(NCc1ccco1)c1cc2sccc2n1Cc1ccc(F)cc1 | 23.6% |
| O=c1oc(-c2ccccc2NS(=O)(=O)c2ccc(Cl)cc2)nc2ccccc12 | 41.5% (active) |
| CCc1sc(C(=O)N2CCN(CC(=O)Nc3cccc(F)c3)CC2)cc1C | 60.8% (active) |

| SMILES | inhibition |
| --- | --- |
| CCSC1=C(C#N)C(=O)n2c1cc1c2CCCC1 | 56.2% (active) |
| C=CCNC(=O)c1ccc2c3n(nc2c1)-c1ccc(C)cc1CO3 | 45.5% (active) |
| COc1ccc(C(=O)Nc2ccccc2C(=O)N/N=C/c2ccccc2OC)cc1 | 43.1% (active) |
| CC(=O)N1C(C)c2ccccc2C(C)(C)CC12CCCCC2 (stereo not drawn) | -16% |
| COC(=O)c1c(NC(=O)COc2ccc(Cl)cc2Cl)sc2c1CC(C)(C)NC2(C)C | 45.8% (active) |
| Cc1onc(NC(=O)c2ccc([N+](=O)[O-])o2)c1Br | 53.8% (active) |
| N/C(=N\OC(=O)c1cc(-c2ccccc2)nc2ccccc12)c1ccncc1 | 64.8% (active) |
| CNC(=O)/C(C#N)=C/c1c(F)cccc1Cl | 40.6% (active) |
| CCOC(=O)CNC(=O)CSc1ncccc1-c1nc2ccccc2[nH]1 | 1.05% |
| O=S(=O)(NC1CCCCC1)c1ccc(F)c2ccccc12 | 29.4% |
| CSCCC(NS(=O)(=O)/C=C/c1ccccc1)C(=O)N1CCC(C)CC1 (stereo not drawn) | 2.25% |
| O=C1C=CC(=O)N1c1ccc(N2CCCCC2)cc1 | 85.4% (active) |
| Cc1nnnn1/C(=C\c1ccccc1)C(=O)OCC(=O)N1CC2(C)CC1CC(C)(C)C2 (stereo not drawn) | 50.7% (active) |
| O=C1[C@@H](c2ccccc2)[C@@H](c2ccccc2)N1c1cccnc1 | 61.4% (active) |
| COc1cccc(OCc2cc(C(=O)N3CCN(C(=O)c4ccco4)CC3)no2)c1 | 8.3% |
| O=C(Nc1ccccc1Cl)/C(Cl)=C(\Cl)S(=O)c1ccccc1 (stereo not drawn) | 89.6% (active) |
| CC(C)c1ccc(NC(=S)NC2CC3C=CC2C3)cc1 (stereo not drawn) | 35.2% (active) |
| CN(C)CCN(C(=O)C1=COCCO1)c1nc2ccc(Cl)cc2s1 | 69.3% (active) |
| CC(NC(=S)Nc1ccccc1)C1COc2ccccc2O1 (stereo not drawn) | 40.3% (active) |
| CCCc1[nH]nc2c1C(c1ccc(Br)s1)C(C#N)=C(N)O2 (stereo not drawn) | 73.4% (active) |
| CCOC(=O)C1=C(C)N=c2s/c(=C\C(=O)OC)c(=O)n2C1c1ccc(OC)cc1 (stereo not drawn) | 53.6% (active) |

| SMILES | inhibition |
| --- | --- |
| Cc1ccc(-c2cn3cc(C)ccc3n2)cc1 | 67% (active) |
| CC[C@@H]1Cc2cc(O)ccc2C2=C1c1ccc(O)cc1C[C@H]2CC | 66.3% (active) |
| O=C(Cc1ccccc1)NC(=S)Nc1ccc(N2CCCCC2)cc1 | 39.8% (active) |
| CCc1ccc(OCC(=O)NCC(c2ccc(Cl)cc2)N2CCCCC2)cc1 (stereo not drawn) | 44% (active) |
| O=C1NC(Nc2nc3ccccc3s2)(C(F)(F)F)C(=O)N1C1CCCCC1 (stereo not drawn) | 52.6% (active) |
| O=c1[nH]cnc2c1c(-c1ccccc1)cn2-c1ccc(F)cc1 | -25.6% |
| O=C(Nc1ccc2c(c1)CCC2)c1ccc(Br)s1 | 44% (active) |
| O=Cc1c(N2CCN(c3cccc(Cl)c3)CC2)nc2ccccn2c1=O | 17.8% |
| O=C(N/N=C\c1cccc(Br)c1)c1ccccc1-n1cccc1 | -4.2% |
| CS(=O)(=O)c1sc2nc(-c3ccccc3)cc(-c3ccccc3)c2c1N | -14.8% |
| CC(=O)Cc1nsc(NC(=O)c2ccc(Cl)cc2Cl)n1 | 17.2% |
| Nc1cc(OC(=O)c2ccccc2Br)nn1S(=O)(=O)c1ccccc1 | 48% (active) |
| CCN(CC)c1ccc(/C=N/NC(=O)c2cnccn2)c(O)c1 | 41.4% (active) |
| Cc1cccc(C2=N/C(=C/c3cccs3)C(=O)O2)c1 | 22% |
| N/C(=N\OC(=O)Nc1ccc(Cl)c(Cl)c1)c1ncc(C(F)(F)F)cc1Cl | 72.8% (active) |
| CN1CCN(c2ccccc2NC(=O)COc2ccc(C3CCCCC3)cc2)CC1 | 30.4% (active) |
| CCOC(=O)c1ccc(N2C(=O)CC(N3CCC(C(=O)OCC)CC3)C2=O)cc1 (stereo not drawn) | 21.4% |
| O=C(NCCN1C(=O)S/C(=C\c2cccnc2)C1=O)c1cccc(OC(F)F)c1 | -9.15% |
| Cc1ccc(C(=O)COc2cccc(NC(=O)c3ccco3)c2)cc1 | 53.1% (active) |
| COC(=O)c1c(NC(=O)CSc2nncs2)sc2c1CCCCC2 | 25.7% |
| O=C1Oc2ccccc2C(=O)/C1=C/c1ccccc1O | 57.5% (active) |
